# Laboratory results taken from article PMC12820563, “FoxP3 forms a head-to-head dimer in vivo and stabilizes its multimerization on adjacent microsatellites”.
# The full ranking holds about 16,000 sequences; the median of “rpm ratio (pull-down/input)” is about 0.94, and the highest 2% start at about 1.7. The sample holds the highest values, similar sequences and a random draw of the others, so the mix is not that of the screen.
# Biological target: T1, MBP-FoxP1dN (Mus musculus, UniProt P58462 326-579)
# T1 sequence: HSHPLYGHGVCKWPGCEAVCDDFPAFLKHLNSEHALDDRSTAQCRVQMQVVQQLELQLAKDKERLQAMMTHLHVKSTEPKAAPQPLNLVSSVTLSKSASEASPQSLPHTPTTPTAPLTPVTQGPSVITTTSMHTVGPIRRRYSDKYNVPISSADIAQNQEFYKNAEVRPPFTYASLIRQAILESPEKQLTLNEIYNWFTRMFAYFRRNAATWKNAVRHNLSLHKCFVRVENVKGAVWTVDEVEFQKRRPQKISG
# Experiment: PD-seq (MBP pull-down with sequencing); 20 mM Tris-HCl pH 7.5, 100 mM NaCl, 1.5 mM MgCl2, 0.4 uM protein, 0.1 uM dsDNA library, 30 min, room temperature, amylose pull-down; high values mean tight binding
# Details: protein: recombinant; tags: His6-MBP; chain copies: 2; dsDNA, one strand shown
# Method in brief: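 A fragment of mouse FoxP3 or FoxP1 without its N-terminus, carrying a His6-MBP tag and produced in E. coli, was combined at 0.4 µM with a 0.1 µM degenerate double-stranded DNA library filled in with Klenow. The mixture sat for 30 min at room temperature in Tris pH 7.5 buffer containing NaCl and MgCl2. Protein–DNA complexes were captured on amylose resin, washed three times, and the DNA was freed with proteinase K, barcoded by PCR and sequenced on Illumina. Binding is expressed as reads-per-million enrichment of pull-down over input, with replicates pooled.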
row,Sequence,binding signal
1,GATGATTGTTCTCCCAGCTGATGAATTCTTTTTGTCGAGTAAACAAATTTTCCTAATCTTTCTGTTCAAGCGCCATCTAC,0.964 RPM ratio (pull-down/input)
2,GATGATTGTTCTCCCAGCTGATGAATTATTCCTATCGAGTAAACAAATTTTCCTAATCTTTCTGTTCAAGCGCCATCTAC,1.08 RPM ratio (pull-down/input)
3,GATGATTGTTCTCCCAGCTGATGAATTATCGATATCGAGTAAACAAATTTTCCTAATCTTTCTGTTCAAGCGCCATCTAC,1.08 RPM ratio (pull-down/input)
4,GATGATTGTTCTCCCAGCTGATGAATTTTGATGGTCGAGTAAACAAATTTTCCTAATCTTTCTGTTCAAGCGCCATCTAC,1.04 RPM ratio (pull-down/input)
5,GATGATTGTTCTCCCAGCTGATGAATTCTGTGTTTCGAGTAAACAAATTTTCCTAATCTTTCTGTTCAAGCGCCATCTAC,1.14 RPM ratio (pull-down/input)
6,GATGATTGTTCTCCCAGCTGATGAATTTCACCCATCGAGTAAACAAATTTTCCTAATCTTTCTGTTCAAGCGCCATCTAC,0.921 RPM ratio (pull-down/input)
7,GATGATTGTTCTCCCAGCTGATGAATTATGGTTTTCGAGTAAACAAATTTTCCTAATCTTTCTGTTCAAGCGCCATCTAC,1.24 RPM ratio (pull-down/input)
8,GATGATTGTTCTCCCAGCTGATGAATTGGATGCGTCGAGTAAACAAATTTTCCTAATCTTTCTGTTCAAGCGCCATCTAC,1.29 RPM ratio (pull-down/input)
9,GATGATTGTTCTCCCAGCTGATGAATTCCTTGTGTCGAGTAAACAAATTTTCCTAATCTTTCTGTTCAAGCGCCATCTAC,0.961 RPM ratio (pull-down/input)
10,GATGATTGTTCTCCCAGCTGATGAATTTTAAATTTCGAGTAAACAAATTTTCCTAATCTTTCTGTTCAAGCGCCATCTAC,0.924 RPM ratio (pull-down/input)
11,GATGATTGTTCTCCCAGCTGATGAATTCTTTTGATCGAGTAAACAAATTTTCCTAATCTTTCTGTTCAAGCGCCATCTAC,0.969 RPM ratio (pull-down/input)
12,GATGATTGTTCTCCCAGCTGATGAATTTTTTTCCTCGAGTAAACAAATTTTCCTAATCTTTCTGTTCAAGCGCCATCTAC,0.754 RPM ratio (pull-down/input)
13,GATGATTGTTCTCCCAGCTGATGAATTATTTACATCGAGTAAACAAATTTTCCTAATCTTTCTGTTCAAGCGCCATCTAC,2.34 RPM ratio (pull-down/input)
14,GATGATTGTTCTCCCAGCTGATGAATTATTGACATCGAGTAAACAAATTTTCCTAATCTTTCTGTTCAAGCGCCATCTAC,2 RPM ratio (pull-down/input)
15,GATGATTGTTCTCCCAGCTGATGAATTGCTTATTTCGAGTAAACAAATTTTCCTAATCTTTCTGTTCAAGCGCCATCTAC,1.62 RPM ratio (pull-down/input)
16,GATGATTGTTCTCCCAGCTGATGAATTTGTGTATTCGAGTAAACAAATTTTCCTAATCTTTCTGTTCAAGCGCCATCTAC,1.98 RPM ratio (pull-down/input)

row,Sequence,binding signal
1,GATGATTGTTCTCCCAGCTGATGAATTCTTGTGTTCGAGTAAACAAATTTTCCTAATCTTTCTGTTCAAGCGCCATCTAC,1.6 RPM ratio (pull-down/input)
2,GATGATTGTTCTCCCAGCTGATGAATTATGTCTGTCGAGTAAACAAATTTTCCTAATCTTTCTGTTCAAGCGCCATCTAC,0.913 RPM ratio (pull-down/input)
3,GATGATTGTTCTCCCAGCTGATGAATTCACCCGGTCGAGTAAACAAATTTTCCTAATCTTTCTGTTCAAGCGCCATCTAC,0.783 RPM ratio (pull-down/input)
4,GATGATTGTTCTCCCAGCTGATGAATTTATTAAATCGAGTAAACAAATTTTCCTAATCTTTCTGTTCAAGCGCCATCTAC,1.39 RPM ratio (pull-down/input)
5,GATGATTGTTCTCCCAGCTGATGAATTTCGTGTTTCGAGTAAACAAATTTTCCTAATCTTTCTGTTCAAGCGCCATCTAC,1.02 RPM ratio (pull-down/input)
6,GATGATTGTTCTCCCAGCTGATGAATTACCATTTTCGAGTAAACAAATTTTCCTAATCTTTCTGTTCAAGCGCCATCTAC,1.18 RPM ratio (pull-down/input)
7,GATGATTGTTCTCCCAGCTGATGAATTTTTGTTATCGAGTAAACAAATTTTCCTAATCTTTCTGTTCAAGCGCCATCTAC,2.35 RPM ratio (pull-down/input)
8,GATGATTGTTCTCCCAGCTGATGAATTTATATGATCGAGTAAACAAATTTTCCTAATCTTTCTGTTCAAGCGCCATCTAC,1.14 RPM ratio (pull-down/input)
9,GATGATTGTTCTCCCAGCTGATGAATTCTCCTTGTCGAGTAAACAAATTTTCCTAATCTTTCTGTTCAAGCGCCATCTAC,0.774 RPM ratio (pull-down/input)
10,GATGATTGTTCTCCCAGCTGATGAATTACAATGTTCGAGTAAACAAATTTTCCTAATCTTTCTGTTCAAGCGCCATCTAC,1.4 RPM ratio (pull-down/input)
11,GATGATTGTTCTCCCAGCTGATGAATTTTTTGTGTCGAGTAAACAAATTTTCCTAATCTTTCTGTTCAAGCGCCATCTAC,1.12 RPM ratio (pull-down/input)
12,GATGATTGTTCTCCCAGCTGATGAATTTATGTTTTCGAGTAAACAAATTTTCCTAATCTTTCTGTTCAAGCGCCATCTAC,2.76 RPM ratio (pull-down/input)
13,GATGATTGTTCTCCCAGCTGATGAATTATATTCCTCGAGTAAACAAATTTTCCTAATCTTTCTGTTCAAGCGCCATCTAC,0.968 RPM ratio (pull-down/input)
14,GATGATTGTTCTCCCAGCTGATGAATTTCGTCTCTCGAGTAAACAAATTTTCCTAATCTTTCTGTTCAAGCGCCATCTAC,0.896 RPM ratio (pull-down/input)
15,GATGATTGTTCTCCCAGCTGATGAATTAATGTAGTCGAGTAAACAAATTTTCCTAATCTTTCTGTTCAAGCGCCATCTAC,1.24 RPM ratio (pull-down/input)
16,GATGATTGTTCTCCCAGCTGATGAATTAGAAGCTTCGAGTAAACAAATTTTCCTAATCTTTCTGTTCAAGCGCCATCTAC,0.996 RPM ratio (pull-down/input)
